Results on 40 molecules are retold here after PubChem BioAssay.

A short description of the assay: reversal of MRP1-mediated doxorubicin resistance, pilot screen, H69AR cells, doxorubicin co-treatment (AID 601). Conditions: H69AR cells, CellTiter-Glo, 72 h; compound alone cytotoxicity; at 10 µM. In general terms: ATP-based viability assays read luminescence as a measure of living cells.
In general, viability refers to a read-out of living cells in per cent, often relative to untreated cells. As to `CCOC(=O)C(NC(C)=O)(NS(=O)(=O)c1ccccc1)C(F)(F)F` (stereo not given), the viability turned out to be 100%.
As to `N#Cc1c(/N=C/c2ccco2)sc2c1CCC2`, the viability came out at 85.7%.
Take `c1ccc(-c2noc(C34CC5CC(CC(C5)C3)C4)n2)nc1`: the viability is 83.4%.
Then `COc1cc(S(=O)(=O)N2CCOCC2)ccc1NC(=O)COC(=O)C12CC3CC(CC(C3)C1)C2`, with 85%; and `Cc1cc(C)n(-c2nc3c(c(=O)n(Cc4ccc(Cl)c(Cl)c4)c(=O)n3C)n2C)n1`, with 95.6%; and `O=C(CCN1C(=O)COc2ccccc21)NCCCN1CCN(c2ccccc2F)CC1`, with 84.6%.
As to `CC(=O)c1cc(F)c(N2CCN(C(=O)Cc3ccccc3)CC2)cc1C`, the viability came to 93.5%.
Turning to `COc1ccc(-n2nnnc2-c2cccc(OC)c2)cc1`, the viability came out at 34.5%.
In the case of `COc1ccc(OC)c(Nc2cc(-c3ccccc3)nc(N)n2)c1`, the viability was 30.7%.
As for `Cc1ccc(-c2csc3ncn(-n4c(C)ccc4C)c(=O)c23)o1`, the viability came to 91.3%.
As for `O=C(CN1C(=O)CCSc2ccccc21)Nc1ccccc1`, the viability amounted to 104%.
Regarding `CC(=O)Nc1ccc(S(=O)(=O)Nc2nc3ccccc3nc2N2CCCC2)cc1`, the viability is 92.3%.
For the molecule `CC(=O)c1cnc2cc(-c3ccccc3)nn2c1C`, the viability is 103%.
As to `Nc1cc(C(=O)O)ccc1Nc1ccc(F)c(F)c1`, the viability is 105%.
In the case of `O=C(NCc1cccnc1)c1cn(CCc2ccccc2)nn1` it was 109%; in that of `COc1ccc(-n2c(SCc3ccc(C#N)cc3)nnc2-c2ccccn2)cc1`, 96.3%; in that of `CC(C)(C)OC(=O)N1CCC(C(=O)N2CCCCCC2)CC1`, 107%.
For the molecule `CC(NO)C(C)(C)NO` (stereo not given), the viability was found to be 100%.
Regarding `CCn1c(=O)cc(OCC(=O)Nc2cc(C)ccn2)c2ccccc21`, the viability turned out to be 86.4%.
In the case of `CCC(=O)N1CCc2cc(S(=O)(=O)CCC(=O)Nc3ccc(C)c(F)c3)ccc21`, the viability came to 83.3%.
In the case of `CCN(CC)S(=O)(=O)N1CCC(C(=O)NC2CCCc3ccccc32)CC1` (stereo not given) it was 90.5%; in that of `O=C(CN1C(=O)c2cccc3cccc1c23)N1CCN(c2ccccc2)CC1`, 113%; in that of `CC(C)CCn1c(=O)c2ccccc2n2c(CN(C)Cc3ccccc3)nnc12`, 84.4%.
With `C=CCn1c(SCC(=O)NC23CC4CC(CC(C4)C2)C3)nc(O)cc1=O`, the viability was 92.9%.
Consider `Nc1nnc(C(=O)c2ccccc2N)s1`, for which the viability was determined as 96.3%.
On to `COc1ccc(CCNC(=O)C2CC(=O)N(c3ccccc3)C2)cc1OC` (stereo not given), for which the viability was 91.5%.
Then `O=C(NCc1nnc(SCC(=O)N2CCCCCC2)o1)c1ccco1`, with 111%; and `COc1ccc(CNc2nc(NCc3ccc(OC)cc3)n(S(C)(=O)=O)n2)cc1`, with 110%; and `CCCCc1c(O)nc(SCCN(C)C)n(-c2ccccc2)c1=O`, with 102%.
For `COc1ccc(C(=O)OC(COc2ccccc2)Cn2ccnc2)cc1` (stereo not given), the viability was determined as 94.7%.
`O=S1(=O)CC(N2CCOCC2)c2ccccc21` (stereo not given): the viability is 103%.
For the molecule `CN(C)C(=O)N1CCCC(C(=O)NCc2ccccc2)C1` (stereo not given), the viability came to 87.8%.
In the case of `O=C(NCc1ccco1)c1cnc2n(c1=O)CCS2`, the viability came out at 89.5%.
Take `C#CC(CO)N(CCN(Cc1ccccc1)C(C#C)CO)Cc1ccccc1` (stereo not given): the viability came out at 90.3%.
Then `COC(=O)c1ccccc1NC(=O)C1CC(=O)N(c2ccc(F)cc2)C1` (stereo not given), with 96%; and `Cc1noc(NS(=O)(=O)c2ccc(N3C(=O)c4ccccc4C3=O)cc2)c1C`, with 107%.
Turning to `CCn1c(SCC(=O)c2ccc(F)cc2)nnc1-c1ccoc1C`, the viability came to 106%.
In the case of `CCC(C)(C(=O)NC1CCCCC1)N(Cc1ccco1)C(=O)c1ccc2c(c1)OCO2` (stereo not given), the viability was 83.4%.
As to `CC(=O)c1cc(C#N)c(SCC(=O)OC(C)C)nc1C`, the viability was 61.2%.
In the case of `CCOC(=O)c1c(C)[nH]c(C=Nc2ccccc2)c1O` it was 101%.
